Bioassay records deposited in PubChem BioAssay by University of Kansas High Throughput Screening Laboratory.
Many of the other results were omitted from the sample, so hits are more common in it than they were.
mHTT-CaM PPI inh – mutant huntingtin-calmodulin interaction inhibitors – biochemical, AlphaScreen, primary screen; P42858; AlphaScreen His-mHTT/GST-CaM binding, luminescence; inhibition, % at 15 µM; hit rate 3.6% among 190,000
Pf apPOL block – Pf-apPOL inhibitors, biochemical, fluorescence; Plasmodium falciparum apicoplast DNA polymerase (apPOL); Recombinant Pf-apPOL, molecular beacon fluorescence, 1.5 h; inhibition, % at 10 µM; hit rate 0.25% among 210,000; AID 1794808, 2022
Numbers stand for hits; – = inactive; · = not tested or not shown. Rule as the data show it: active = inhibition above about 50%; inactive = the rest.

SMILES	mHTT-CaM PPI inh	Pf apPOL block
Cc1cccc(N2CCN(C(=O)c3ccc4c(c3)N(C)C3CCCCN3C4=O)CC2)c1 (stereo unspecified)	–	–
Cc1nc(-c2noc(C(=O)NNC(=O)Nc3cccc(C(F)(F)F)c3)n2)cs1	·	–
CC=CC(=O)Oc1cc(C)[nH]c(=O)c1[N+](=O)[O-]	–	–
Cn1c(C(=O)NC2CC2)cc2c1CCN(Cc1ccc(F)cc1)C2	–	–
O=C1[C@H](Cc2ccccc2)NC/C=C\C[C@@H](c2ccc(Cl)cc2)N1Cc1ccccc1	93	–
Cc1ccc(-n2cc3c(c2-c2ccccc2)c(=O)n(C)c(=O)n3C)c(C)c1	–	83
CCN(CC)CCC(c1cc(OC)c(OC)c(OC)c1)c1c(OC)cc(OC)c2ccc(=O)oc12 (stereo unspecified)	–	–
O=C(Nc1ccc(Cc2ccc(NC(=O)c3ccco3)cc2)cc1)c1ccco1	–	–
Nc1ccccc1NCCOc1ccccc1	79	–
COc1ccccc1N=Cc1cc(OC)c(OCc2ccccc2)cc1[N+](=O)[O-]	95	–
O=[N+]([O-])c1ccc(Cl)c(N2CCCC2)c1	–	·
c1cc(-c2cc(N3CCSCC3)n[nH]2)ccn1	–	–
C=C(C)COc1ccc2c(c1)OC(=CC1=Cc3ccccc3OC1)C2=O	–	–
O=C1S/C(=C\c2ccc(O)cc2)C(=O)N1c1ccccc1	–	–
COc1ccc(NC2=CC(=NS(=O)(=O)c3ccc(Cl)cc3)c3ccccc3C2=O)cc1	–	–
CSc1nnc2c(n1)OC(c1cc3c(cc1[N+](=O)[O-])OCO3)N(C(C)=O)c1ccccc1-2 (stereo unspecified)	–	–
CC(C)(C)n1nc2c(c1NC(=O)c1ccccc1Cl)CS(=O)C2 (stereo unspecified)	–	–
COc1ccc(C(CCN2CCCCC2)c2c(O)cc(OC)cc2OC)cc1 (stereo unspecified)	–	–
Cc1cc(C)c2oc(=O)n(C3CCN(C(=O)COc4ccccc4)CC3)c2c1	73	–
CCOc1ccc(CNC(=O)c2cc3n(n2)CCCN(Cc2ccccc2)C3=O)cc1	–	–
Cc1ccn2c(NC(=O)C(C)Cl)c(-c3cccc(F)c3)nc2c1 (stereo unspecified)	69	–
CCOCCCNC(=O)N1CCC2(CC1)c1cccn1-c1ccc(C)cc1N2CC	93	–
COc1ccc(-c2nc(-c3nnn(-c4ccc(F)cc4)c3C)no2)cc1OC	–	–
Clc1ccccc1CSc1nc(NCc2ccco2)c2ccccc2n1	–	–
CC(=O)N1CCN(CC(=O)N2N=C(c3ccc(F)cc3)CC2c2ccccc2)CC1 (stereo unspecified)	–	–
SMILES	mHTT-CaM PPI inh	Pf apPOL block
O=C(Nc1c(-c2ccc(F)cc2)nc2ccccn12)C1CCC1	–	–
COc1ccc(S(=O)(=O)NCCc2ccc(N3CCCC3)cc2)cc1OC	54	–
CN(C)c1ccc(CNc2ccc3c(c2)ncn3C(C)(C)C)cc1	78	–
CCCCC[C@H]1CN(CCCC)C(=O)[C@@H]1CC(=O)NCc1ccccc1	–	–
COc1cc(OC)cc(C2=NC3(CCCCC3)N(C(=O)c3ccc(OC)c(OC)c3)C2=S)c1	76.0	–
CCC1CCCCN1C(=O)c1c(C)oc2ccn(Cc3ccccc3F)c(=O)c12 (stereo unspecified)	67.7	–
Cc1nc(OCC(=O)Nc2ccccc2)c2ccccc2n1	–	–
Cc1ccc(Cl)cc1N1CCN(CC(O)c2ccc3c(c2)CCN3)CC1 (stereo unspecified)	70.8	–
CC(=O)c1cccc(Nc2nc(-c3ccccc3)cs2)c1	–	–
CCCNc1cc(N2CCC(CCC(=O)Nc3ccc4c(c3)OCCO4)CC2)ncn1	–	–
COc1ccc(-c2cc([C@H]3[C@@H]4C=CCC[C@@]4(C)C(=O)N3Cc3ccccc3)ccc2F)cc1	–	–
CC1=CC2=NC(=O)CC(C)(C(=O)NC3CCCCCCC3)N2C=C1 (stereo unspecified)	–	–
CCCCC[C@H](C)N1C[C@@H](COCc2ccccc2)Oc2cc(N3CC[C@@H](O)C3)ccc2S1(=O)=O	74	–
COC(=O)c1ccc(-c2csc(NC(=O)c3cc(C)no3)n2)cc1	–	–
Cc1ccc2nc(/C(C#N)=C/c3ccc(O)c([N+](=O)[O-])c3)[nH]c2c1	59	–
OCCCn1c(-c2ccc(Cl)s2)csc1=Nc1ccccc1	–	–
Clc1ccccc1Cn1nnc2c(NN=Cc3cccs3)ncnc21	·	–
COc1cccc(NC(=O)Cc2ccc(Br)cc2)c1	–	–
